Compounds with a hit are over-represented: about 2.3% of the library has one in this group of screens.
LGR2 antag – inhibitors of bursicon-induced Drosophila LGR2 receptor cAMP signaling | inhibition, % at 9.99 µM | 380,000 compounds, 0.35% hits | HEK293 LGR2, CRE-luciferase, bursicon-stimulated, 4 h | AID 720647;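 active = drop in luminescence signal, shown as inhibition above about 50% in the replicate tests, limit read from the data, passing the limit was not always enough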;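 also: agonist challenge used bursicon conditioned medium at about half maximal strength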
hiPSC survival – increases survival of single human iPS cells. hiPSC single-cell survival, ATPlite luminescence; 100% = ROCK inhibitor wells, 0% = DMSO. survival enhancement, % at 20 µM. 360,000 compounds, 0.044% hits. AID 602274; in the data active = survival enhancement above about 18%;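 also: cells exposed to compounds for 16 hours before the ATP read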
KKLEB cytotox – reduces viability of KKLEB cystic fibrosis airway cells; KKLEB CF airway cells viability, ATPlite luminescence, overnight; hits give low values; cells stimulated with P. aeruginosa culture filtrate; AID 602141; activity change (cytotoxicity), % at 5 µM; 360,000 compounds, 0.36% hits;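 active = corrected activity change at or below -50% at 5 µM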
CF NFkB inh – cystic fibrosis NF-kB activation inhibition; AID 588850; 360,000 compounds, 0.86% hits; inhibition, % at 5 µM; KKLEB NF-kB-GFP reporter, PAF-induced, GFP fluorescence overnight;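 active = at least 50% inhibition at 5 µM, scaled per plate between neutral and stimulator controls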;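 also: PAF is a Pseudomonas aeruginosa culture filtrate used as stimulus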
HIF-2a block – HIF-2a inhibition. 786-0 RCC cells HIF-2a reporter, luciferase luminescence, overnight. inhibition, % at 18.8 µM. 360,000 compounds, 0.72% hits;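 active = inhibition of the luminescence signal of 40% or more relative to plate controls, in a single-dose primary screen at 18.75 µM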
TWEAK Fn14 block – blocks TWEAK-Fn14 interaction in a reporter cell assay; inhibition, % at 10 µM; 360,000 compounds, 2% hits; TWEAK-stimulated Fn14 reporter cells, luciferase luminescence, 8 h; in the data active = inhibition above about 50%
Hits are given with their value; i = inactive; nt = no result given.

SMILES	LGR2 antag	hiPSC survival	KKLEB cytotox	CF NFkB inh	HIF-2a block	TWEAK Fn14 block
CC(C)NC(=O)N(C)C[C@H]1Oc2ncc(C#Cc3ccncc3)cc2C(=O)N([C@H](C)CO)C[C@@H]1C	i	nt	nt	nt	nt	nt
CC(=O)c1ccc(-n2c(CCC(=O)O)ccc2-c2ccccc2)cc1	i	i	i	i	i	76
CCN1[C@@H]2c3ccc(-c4ccncc4)c(=O)n3C[C@@H]2[C@@H](CO)[C@@H]1C(=O)NCc1ccccc1	i	nt	nt	nt	nt	nt
Cc1cc(O)c2c(c1O)C(=O)[C@]13C(=C2O)C(=O)[C@@H]2[C@@H](O)[C@H]1[C@@H]1[C@H](O)[C@H]3C(=O)C3=C(O)c4c(O)cc(C)c(O)c4C(=O)[C@]312	nt	i	i	53	i	65
O=C(C[C@H]1CC[C@H](NC(=O)C2CCC2)[C@@H](CO)O1)NC1CCC1	i	nt	nt	nt	nt	nt
Cc1ccc(NN2C(=O)C=CC2=O)cc1	i	i	i	i	i	53.2
COc1ccc2nc(NC(=O)c3cccc(-c4cc5ccccc5oc4=O)c3)sc2c1	i	i	-54	60	i	i
CC(C)c1nnc(NC(=O)c2ccc3c(c2)OCO3)s1	74.4	i	i	i	i	73.2
CCOC(=O)c1sc(NC(=O)CSc2nc3c(c(=O)n2-c2ccc(C)cc2)SCC3)c(C(=O)OCC)c1C	nt	i	-60.0	i	i	i
O=C(NC(=O)c1ccccc1)Nc1ccccc1	i	i	i	i	i	72
COc1ccc(-c2nnc3sc(CN4C(=O)c5ccccc5C4=O)nn23)cc1	nt	i	i	i	i	93.3
O=C(COc1ccccc1)Nc1cccc(-c2nc3cc4ccccc4cc3[nH]2)c1	nt	i	i	i	i	77
CCn1c(SCC(=O)c2cc(C)n(CC3CCCO3)c2C)nc2ccccc21 (configuration not stated)	nt	i	i	i	i	i
CC(=O)c1c(C)[nH]c(C(=O)OCC(=O)Nc2cccc(S(=O)(=O)N(C)C)c2)c1C	i	i	i	i	i	i
O=C(Nc1ccc(S(=O)(=O)N2CCCC2)cc1)c1ccc(CN2CCOCC2)cc1	nt	i	i	i	i	i
CC1=NNC(=O)/C1=C\c1cn(-c2ccccc2)nc1-c1ccccc1	106	i	i	94	95	106
COc1ccc(NC(=O)N(C)C[C@H]2Oc3ccc(NC(=O)C4CCCCC4)cc3CC(=O)N([C@@H](C)CO)C[C@@H]2C)cc1	i	nt	nt	nt	nt	nt
O=C1ON=C(c2ccccc2)/C1=C/c1ccc(O)cc1	i	i	i	i	i	i
Cc1cc(Nc2ccccc2)nn1C(=O)c1ccc(Br)cc1	nt	i	i	i	i	53
N=c1c(S(=O)(=O)c2ccc(Cl)cc2)cc2c(=O)n3ccccc3nc2n1Cc1ccco1	i	i	i	i	i	53
CCOC(=O)c1cc(C)sc1NC(=O)C(c1ccccc1)c1ccccc1	i	i	i	i	i	i
O=C(Cc1ccncc1)NCC[C@@H]1CC[C@H](NC(=O)C2CCC2)[C@@H](CO)O1	i	nt	nt	nt	nt	nt
O=C(Nc1ccccc1C(=O)O)c1cc(S(=O)(=O)N2CCCCC2)c(Cl)cc1Cl	i	i	i	i	i	56.2
O=C(Nc1ccccc1)C1COc2ccccc2O1 (configuration not stated)	i	i	i	i	i	80.5
Cc1cccc(-n2ncc3c(N4CCCc5ccccc54)ncnc32)c1	nt	i	i	i	i	i
SMILES	LGR2 antag	hiPSC survival	KKLEB cytotox	CF NFkB inh	HIF-2a block	TWEAK Fn14 block
C[C@@H]1CCCCO[C@H](CN(C)S(C)(=O)=O)[C@H](C)CN([C@@H](C)CO)C(=O)c2cc(NC(=O)Cc3ccccc3)ccc2O1	i	nt	nt	nt	nt	nt
NS(=O)(=O)c1ccc(NC(=S)Nc2ccc(S(=O)(=O)N3CCCC3)cc2)cc1	i	i	i	i	i	i
COc1cc(NC(=O)c2cccs2)c(C(=O)OCC(=O)c2cc(C)n(-c3ccccc3)c2C)cc1OC	59.9	i	i	i	i	i
O=C(Nc1ncccn1)c1ccc([N+](=O)[O-])o1	i	i	i	i	i	i
COc1cc(/C=C2\C(=O)ON=C2c2ccccc2)cc(Br)c1O	i	i	i	i	51.3	i
COc1cccc(C(=O)Nc2ccc3c(c2)C(=O)N(C)C[C@@H](OC)[C@H](C)CN(CC2CC2)[C@@H](C)CO3)c1	i	nt	nt	nt	nt	nt
CC(=O)Nc1nc(-c2ccc3ccccc3c2)cs1	i	i	i	i	i	i
COC(=O)c1ccc(-c2nc3cc(Cl)c(N)cc3s2)cc1	nt	i	-52.8	i	i	86.6
Cc1ccc(S(=O)(=O)N(C)C[C@@H]2Oc3ccc(NS(=O)(=O)c4cn(C)cn4)cc3CC(=O)N([C@H](C)CO)C[C@@H]2C)cc1	i	nt	nt	nt	nt	nt
O=[N+]([O-])c1ccc2nc(/C=C/c3ccc(Cl)cc3)[nH]c2c1	i	i	i	i	i	76
O=C(c1ccc(S(=O)(=O)Cc2cc(F)ccc2F)c([N+](=O)[O-])c1)N1CCCCC1	i	i	i	i	i	62
COc1ccc(NC(=O)N(C)C[C@H]2OCCCC[C@H](C)Oc3ccc(NS(=O)(=O)c4c(C)noc4C)cc3C(=O)N([C@H](C)CO)C[C@@H]2C)cc1	i	nt	nt	nt	nt	nt
O=C(Nc1ccc(NC(=O)c2ccco2)c(Cl)c1)c1ccc2c(c1)OCCO2	i	i	i	i	i	i
Cc1ccc2oc(/N=C(\N)NC(=O)C(C)(C)C)nc2c1	100	i	-61	i	81	104
COc1cc(Nc2nc(-c3ccccc3)c3cc(C)ccc3n2)cc(OC)c1OC	nt	i	i	i	i	69.1
CCN(c1ccccc1)S(=O)(=O)c1ccc(C(=O)Nc2ccncc2)cc1	i	i	i	i	i	i
C=C(C)Cc1c(C)c(C#N)c2[nH]c3ccccc3n2c1=O	i	i	i	i	i	i
O=C(C[C@@H]1C=C[C@@H](NC(=O)Nc2ccc3c(c2)OCO3)[C@@H](CO)O1)NCc1ccc(Cl)cc1	i	nt	nt	nt	nt	nt
COc1ccc(-c2cc(C(=O)Nc3cccc(O)c3)no2)cc1	i	i	i	i	i	66.8
CO[C@H]1CN(C)C(=O)c2cc(C#N)ccc2OC[C@H]2O[C@H](CC[C@H]2OC)CCN(C)C(=O)[C@@H]1C	i	nt	nt	nt	nt	nt
O=C(Nc1nncs1)C1COc2ccccc2O1 (configuration not stated)	nt	i	i	i	i	i
Cc1cc(C(=O)COC(=O)c2ccc(Cl)c(S(N)(=O)=O)c2)c(C)n1CC1CCCO1 (configuration not stated)	i	i	i	i	i	64
Cc1ccc(Cl)cc1S(=O)(=O)N1CCC(C(=O)NC2CCN(Cc3ccccc3)CC2)CC1	i	i	i	i	i	52
COc1ccc(-n2c(C)cc(C(=O)CCl)c2C)cc1	i	i	i	i	40	i
Cc1noc(C)c1NC(=O)Nc1ccc2c(c1)C(=O)N(C)[C@@H]1CC[C@H](CC(=O)NCc3ccc(Cl)cc3)O[C@@H]1CO2	i	nt	nt	nt	nt	nt
Cc1ccc2oc(/N=C(\N)NC(=O)C3CC3)nc2c1	nt	i	i	i	i	64
CCOc1cc(/C=N/NC(=O)c2ccc(CN3CCOCC3)cc2)ccc1OCc1ccccc1	i	i	i	i	i	70
